Twelve compounds from PubChem BioAssay (NCATS) can be followed below.

Records with an inconclusive call do not appear. A number with no mark means an inactive call. Active and inactive are the calls of the source. The call rests on the fitted dose curve; in most records, active means well fitted inhibition curve with a large enough effect; inconclusive means small, poorly fitted or top-dose-only effect; inactive means flat fitted curve, though single readings scatter.

Test [1] relates to HB3. Description: qHTS profiling for inhibitors of Plasmodium falciparum proliferation (AID 504749).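 Further: 0% = DMSO vehicle and full inhibition = artemisinin control.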 The settings on record: P. falciparum in erythrocytes, SYBR Green DNA, 72 h; series mostly up to 28.7 µM. A digest of the protocol:
(§1)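 Readout was DNA-dye fluorescence from lysed cultures, ex 485/em 535 nm. Parasitized red cells had grown 72 h with compound; data scaled between 0.29 uM artemisinin and DMSO wells and corrected using vehicle-only plates.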
On the technique in general: Quantitative high-throughput screening tests each substance at several concentrations.

Test [2] relates to ICS. Described as above. The settings on record: P. falciparum in erythrocytes, SYBR Green DNA, 72 h; series mostly up to 28.7 µM. A digest of the protocol:
as §1

Test [3] has as its system JCK. The test is described as above. The settings on record: P. falciparum in erythrocytes, SYBR Green DNA, 72 h; series mostly up to 28.7 µM. A digest of the protocol: as §1
For test [4], the system named is N140. The description is as above. The conditions noted are these: P. falciparum in erythrocytes, SYBR Green DNA, 72 h; series mostly up to 28.7 µM. A digest of the protocol: as §1
Test [5] has as its system P93_24. The description is as above. The conditions noted are these: P. falciparum in erythrocytes, SYBR Green DNA, 72 h; series mostly up to 28.7 µM. A digest of the protocol: as §1
Test [6] concerns P94_40. The description is as above. The conditions noted are these: P. falciparum in erythrocytes, SYBR Green DNA, 72 h; series mostly up to 28.7 µM. The gist of the method:
as §1

Test [7] concerns PAD. Described as above. The settings on record: P. falciparum in erythrocytes, SYBR Green DNA, 72 h; series mostly up to 28.7 µM. The gist of the method:
as §1

In test [8] the test system is PC15. The description is as above. The settings on record: P. falciparum in erythrocytes, SYBR Green DNA, 72 h; series mostly up to 28.7 µM. A digest of the protocol: as §1
The subject of test [9] is PC26. The test is described as above. The conditions noted are these: P. falciparum in erythrocytes, SYBR Green DNA, 72 h; series mostly up to 28.7 µM. The gist of the method: as §1
The test system of test [10] is PC49. The test is described as above. The conditions noted are these: P. falciparum in erythrocytes, SYBR Green DNA, 72 h; series mostly up to 28.7 µM. The gist of the method: as §1
In test [11] the test system is SC27B. The test is described as above. The settings on record: P. falciparum in erythrocytes, SYBR Green DNA, 72 h; series mostly up to 28.7 µM. A digest of the protocol: as §1
Test [12] deals with TAB109. Described as above. The conditions noted are these: P. falciparum in erythrocytes, SYBR Green DNA, 72 h; series mostly up to 28.7 µM. A digest of the protocol:
as §1

In test [13] the test system is TAB113. The description is as above. The conditions noted are these: P. falciparum in erythrocytes, SYBR Green DNA, 72 h; series mostly up to 28.7 µM. A digest of the protocol: as §1
The subject of test [14] is TAB165. The test is described as above. The settings on record: P. falciparum in erythrocytes, SYBR Green DNA, 72 h; series mostly up to 28.7 µM. A digest of the protocol:
as §1

For test [15], the system named is CRL-7250. Description: Cytotoxic Profiling of Annotated Libraries Using Quantitative High-Throughput Screening (AID 1296008). Further: potency means the concentration at half of the fitted maximal effect. On max response: on the % scale 0 is the no-effect control and ±100 the full control effect. The settings on record: Five cell lines viability, CellTiter-Glo ATP luminescence, 48-72 h; max response: active compounds read low. The gist of the method:
(§2)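 Cells exposed to compounds for 48 or 72 hr at 37 degrees Celsius. Viability read as ATP-coupled luminescence with CellTiter-Glo after 10 min at room temperature.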
(In general: In ATP-based viability assays light output follows the ATP content of the culture.)

The subject of test [16] is HEK293. Described as above. The conditions noted are these: Five cell lines viability, CellTiter-Glo ATP luminescence, 48-72 h; max response: active compounds read low. A digest of the protocol: as §2
The subject of test [17] is HaCat. Described as above. The settings on record: Five cell lines viability, CellTiter-Glo ATP luminescence, 48-72 h; max response: active compounds read low. A digest of the protocol: as §2
Test [18] relates to KB-3-1. The description is as above. The conditions noted are these: Five cell lines viability, CellTiter-Glo ATP luminescence, 48-72 h; max response: active compounds read low. The gist of the method:
as §2

Test [19] relates to NIH3T3. Described as above. The settings on record: Five cell lines viability, CellTiter-Glo ATP luminescence, 48-72 h; max response: active compounds read low. A digest of the protocol: as §2
Test [20] deals with W2. Description: qHTS profiling for inhibitors of Plasmodium falciparum proliferation (AID 504749).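 Further: 0% = DMSO vehicle and full inhibition = artemisinin control.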 The conditions noted are these: P. falciparum in erythrocytes, SYBR Green DNA, 72 h; series mostly up to 28.7 µM. The gist of the method:
as §1
Further: nearly all actives have a fitted effect of over 60% in size.

Consider `CCN(CC)CCNC(=O)c1cc(Br)c(N)cc1OC`, for which the Potency result in test [1], in test [2], in [3], in [4], in test [5] and in test [6] was “inactive” throughout. Further, the Potency result in test [7], in test [8], in [9], in test [10], in test [11] and in test [12] was “inactive” in each case. In addition, the Potency result in test [13] and in [14] was “inactive” each time. In addition, the max response in test [15] was 3.66%; in test [16], -7.62%; in [17] it was -11.9%; in test [18], -23.2%; in test [19], -9.42%.

As for `Cc1c[nH]c2ccccc12`, the Potency result in [1], in test [2], in [3], in [4], in test [5] and in test [6] was “inactive” in each case. For the same compound, the Potency entry in test [7], in test [8], in [9], in [10], in test [11] and in test [12] was “inactive” in each case. In addition, the Potency entry in test [13], in test [14] and in [20] was “inactive” in each case. For the same compound, the result in [15], in [17] and in [19] was inactive. Also, the max response in test [16] was 2.22%; in [18], 8.35%.

Regarding `c1ccc(CC2=NCCN2)cc1`, the Potency result in test [1], in test [2], in test [3], in test [4], in [5] and in test [6] was “inactive” in each case. Besides, the Potency entry in test [7], in test [8], in test [9], in test [10], in test [11] and in test [12] was “inactive” throughout. In addition, the Potency result in test [13], in [14] and in test [20] was “inactive” in each case. For the same compound, the max response is 1.69% in test [15]; -22.9% in [16]; -10.1% in test [17]; -6.13% in test [18]; -5.64% in test [19].

For the compound `C[N+]12CCC(CC1)C(OC(=O)C(O)(c1ccccc1)c1ccccc1)C2` (stereo unspecified), the max response in [15] was 3.27%; in [16], -6.95%; in [17], -16.2%; in [18], 1.71%; in test [19] it was 0.982%.

As for `O=C(NCCc1c[nH]c2ccccc12)c1cccnc1`, the Potency result in test [1], in [2], in [3], in test [4], in test [5] and in test [6] was “inactive” each time. Besides, the Potency entry in [7], in [8], in test [9], in test [10], in test [11] and in test [12] was “inactive” in each case. Also, the Potency entry in [13], in test [14] and in test [20] was “inactive” in each case. The max response was 2.2% in test [15]; -10.1% in [16]; -2.67% in test [17]; -10.3% in test [18]; 0.897% in test [19].

Consider `CN(C)CCC[C@@]1(c2ccc(F)cc2)OCc2cc(C#N)ccc21`, for which the Potency result in test [1], in test [2], in test [3], in test [4], in test [5] and in test [6] was “inactive” each time. The Potency result in [7], in [8], in [9], in [10], in test [11] and in test [12] was “inactive” in each case. Besides, in [13], the Potency result is “inactive”. For the same compound, the max response in test [15] was -3.32%; in test [16], -9.91%; in test [17] it was -13.9%; in test [18], -13.4%; in test [19], 0.771%.

As to `Cc1nc(-c2ccc(Cl)cc2)oc1COC(C)(C)C(=O)O`, the Potency result in test [1], in [2], in [3], in [4], in test [5] and in test [6] was “inactive” throughout. In addition, the Potency entry in [7], in [8], in [9], in test [10], in test [11] and in test [12] was “inactive” in each case. The Potency entry in test [13], in test [14] and in test [20] was “inactive” each time. Also, the call in test [15] was inactive. Besides, the max response in test [16] is 4.06%; in test [17] it was 3.89%; in [18] it was -5.49%; in test [19], 1.1%.

`Cc1cccc(C)c1NC(=O)c1ccccc1C(=O)O`: the Potency result in test [1], in test [2], in test [3], in test [4], in [5] and in test [6] was “inactive” throughout. Also, the Potency entry in test [7], in [8], in [9], in test [10], in [11] and in [12] was “inactive” each time. Also, the Potency entry in test [13], in test [14] and in test [20] was “inactive” in each case. In [15], the compound was classed as inactive. In addition, the max response in test [16] was 0.24%; in test [17], 1.31%; in test [18] it was -0.148%; in test [19], -5.01%.

As for `CN(C)CCOC(=O)C(c1ccccc1)C1(O)CCCC1` (stereo unspecified), the max response in [15] is -17.7%; in test [18] it was -12%; in test [19], -1.59%. Further, the result in test [16] and in test [17] was inactive.

As for `C[C@H]1O[C@@H](O[C@H]2CC[C@@]3(C)[C@H](CC[C@@H]4[C@@H]3C[C@@H](O)[C@]3(C)[C@@H](C5=CC(=O)OC5)CC[C@]43O)C2)C[C@H](O)[C@@H]1O[C@H]1C[C@H](O)[C@H](O[C@H]2C[C@H](O)[C@H](O[C@@H]3O[C@H](CO)[C@@H](O)[C@H](O)[C@H]3O)[C@@H](C)O2)[C@@H](C)O1`, the Potency in test [15] was 211 nM (active); in test [16], 188 nM (active); in test [17] it was 596 nM (active); in test [18], 259 nM (active).

As for `FC1(F)C(F)(F)C(F)(F)C2(F)C(F)(F)C(F)(F)C(F)(F)C(F)(F)C2(F)C1(F)F` (stereo unspecified), the Potency result in test [1], in test [2], in test [3], in test [4], in test [5] and in test [6] was “inactive” in each case. Also, the Potency result in [7], in test [8], in test [9], in test [10], in test [11] and in test [12] was “inactive” throughout. Moreover, the Potency entry in test [13], in test [14] and in test [20] was “inactive” in each case. For the same compound, the max response in test [15] is 4.26%; in test [16], 3.06%; in [17] it was 0.333%; in test [18], 4.98%; in [19], 1.4%.

Take `C=C[C@H]1CN2CC[C@H]1C[C@@H]2[C@@H](O)c1ccnc2ccc(OC)cc12`: the max response in test [15] is -2.42%; in [16], -4.02%; in test [17] it was -4.58%; in test [18] it was -6.93%; in test [19], 1.59%.
